Experimental findings from PubChem BioAssay (NCATS) are described below.

Results filed as inconclusive are left out. Values without a mark were called inactive. Calls follow the shape of the dose curve; as a rule, active = well fitted inhibition curve with a large enough effect; inconclusive = small, poorly fitted or top-dose-only effect; inactive = flat fitted curve, though single readings scatter.
% is scaled to controls: 0 for no effect and ±100 for the full control effect.

This experiment deals with Calcium and integrin-binding protein 1 (Homo sapiens) (UniProt Q99828). Briefly: Primary qHTS for Identification of Calcium Integrin Binding Protein 1 (CIB1) Competitor (AID 1508620). Also: top concentration of the series differs between compounds. Particulars: CIB1-GST / FITC-alphaIIb peptide fluorescence polarization; series mostly up to 114 µM; activity change, negative = inhibition: at the top concentration. A digest of the protocol: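 Fluorescence polarization competition: GST-tagged CIB1 (1 uM final) preincubated with compound 15 min at room temperature, then FITC-labelled alphaIIb peptide (100 nM final) added. After 15 min at room temperature, polarization read at Ex 480/Em 540.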
Calcium and integrin-binding protein 1 (Homo sapiens), sequence (Q99828 whole entry, looked up): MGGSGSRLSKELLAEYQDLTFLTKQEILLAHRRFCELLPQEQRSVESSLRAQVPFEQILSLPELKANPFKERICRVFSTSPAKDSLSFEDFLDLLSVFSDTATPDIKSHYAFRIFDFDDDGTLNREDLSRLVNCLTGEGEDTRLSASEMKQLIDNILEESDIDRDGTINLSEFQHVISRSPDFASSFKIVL
Regarding `CC(C)N1CCc2c(-c3nc4ccccc4s3)csc2C1`, the “activity change, negative = inhibition” value is 6.16%.
The same measure for `Cc1cc2c(s1)c1cnn(Cc3cc(F)cc(F)c3)c(=O)c1n2C`: 9.99%; for `COc1ccc(C2c3ccc4ccccc4c3Oc3ncn(CCN4CCOCC4)c(=N)c32)cc1OC` (stereo not given): 3.12%.
The same measure for `N#Cc1cc(NC(=O)Nc2nnc(-c3ccncc3)s2)ccc1-c1ccc[nH]1`: -3.1%.
The same measure for `N#Cc1ccc(-c2ccc(=O)n(CC(=O)NCCc3ccccc3)n2)cc1`: -1.74%.
`S=C(Nc1ccc(Cl)c(Cl)c1)Nc1nnc(-c2ccncc2)o1`: the “activity change, negative = inhibition” value is -1.5%.
Turning to `COc1ccc(C2=Nn3c(nnc3-c3cc(OC)ccc3OC)SC2)cc1`, the “activity change, negative = inhibition” value is -4.7%.
In the case of `Cc1cccc(CNc2ccnc(-c3cc(C(F)(F)F)cc(C(F)(F)F)c3)n2)c1`, the “activity change, negative = inhibition” value was 3.85%.
As to `CC(=O)c1ccc(N2CCN(C(=O)c3ccc4c(c3)CCC(=O)N4)CC2)cc1`, the “activity change, negative = inhibition” value was -3.27%.
For `COc1ccc(C2c3c(ncn(CCCc4ccccc4)c3=N)Oc3ccc4ccccc4c32)cc1OC` (stereo not given), the “activity change, negative = inhibition” value was 0.508%.
Consider `Cc1occc1-c1ccc2ncnc(NCCc3cnc[nH]3)c2c1`, for which the “activity change, negative = inhibition” value was 1.38%.
`O=C1Nc2ccc(Cl)cc2/C1=C\c1cc(Cl)c(O)c(Cl)c1`: the “activity change, negative = inhibition” value was 33.1%.
In the case of `N=c1c2c(ccn1-c1ccccc1)Oc1ccc3ccccc3c1C2c1ccccc1` (stereo not given), the “activity change, negative = inhibition” value was 1.52%.
Consider `O=C(c1ccccc1O)N(Cc1ccccc1)Cc1cccs1`, for which the “activity change, negative = inhibition” value was -2.28%.
With `Cc1c(P(=O)(c2ccccc2)c2ccccc2)c2ccccc2n1C` the figure was -13.2%; with `CCOC(=O)c1ccoc1-c1ccc2ncnc(NCCc3cnc[nH]3)c2c1`, 2.74%.
As for `Cc1cccc(-n2cnc3cc(C(=O)N4CCCC4)ccc32)c1`, the “activity change, negative = inhibition” value is 0.905%.
On to `O=C(Nc1ccc(-c2nc3ccccc3[nH]2)cc1)Nc1ccc2c(c1)OCCO2`, for which the “activity change, negative = inhibition” value is -4.26%.
With `Fc1ccc(Nc2nc(-c3ccncc3)nc3ccccc23)cc1F` the figure was -3.73%; with `FC(F)(F)c1ccccc1-c1nc(NCc2ccc(-c3ccc4ccccc4c3)cc2)c2ccccc2n1`, -2.66%; with `COc1ccc(C2NC(=O)c3ccccc3N2)cc1COc1c(C)cc(NC(C)=O)cc1C` (stereo not given), 2.15%.
With `Oc1cc(NCCc2cccnc2)cc2cccnc12`, the “activity change, negative = inhibition” value was -26.1%.
In the case of `Cc1cc(NS(=O)(=O)c2ccc(NC(=O)CCc3ccc(Cl)c(Cl)c3)cc2)no1`, the “activity change, negative = inhibition” value is -18.1%.
In the case of `Nc1ccccc1OC1=NS(=O)(=O)c2ccccc21`, the “activity change, negative = inhibition” value was -4.94%.
In the case of `O=C(OC/C=C/CSc1nnc(-c2cccc3ccccc23)o1)c1ccc(F)cc1`, the “activity change, negative = inhibition” value was -1.61%.
Consider `COc1ccccc1CNc1ccc(S(=O)(=O)Nc2nccs2)cc1`, for which the “activity change, negative = inhibition” value was 10.1%.
Take `O=C(O)c1ccc2c(c1)C(=O)N([C@H](Cc1ccccc1)C(=O)O)C2=O`: the “activity change, negative = inhibition” value is 1.35%.
The same measure for `CC(=O)Nc1sc2c(c1-c1ccc(-c3nn[nH]n3)cc1)CCNC2`: 15.7%; for `Cc1ccc(C(=O)NCC(=O)OC(C(=O)Nc2cc(C(F)(F)F)ccc2Cl)c2ccccc2)cc1` (stereo not given): -2.74%; for `COc1ccc(C(=O)N(Cc2ccco2)Cc2cccs2)c(O)c1`: -9.63%.
`Cc1ccccc1C(=O)N1CCc2cc(-c3cccc(NC(=O)Cc4ccc5c(c4)OCO5)c3)ccc21`: the “activity change, negative = inhibition” value was 0.879%.
Regarding `Cn1c2cc(Br)sc2c2cnn(Cc3ccccc3F)c(=O)c21`, the “activity change, negative = inhibition” value was 1.15%.
Turning to `Cc1cn([C@H]2C[C@H](N[S+](=O)([O-])Cc3ccccc3)[C@@H](CO)O2)c(=O)[nH]c1=O`, the “activity change, negative = inhibition” value was 2.77%.
Turning to `FC(F)(F)c1ccc(-c2ccc(CNc3nc(-c4ccccc4C(F)(F)F)nc4ccccc34)cc2)cn1`, the “activity change, negative = inhibition” value is 3.69%.
Regarding `COc1cccc(C2c3c(ncn(-c4ccc(-c5ccccc5)cc4)c3=N)Oc3ccc4ccccc4c32)c1` (stereo not given), the “activity change, negative = inhibition” value is 10.8%.
With `O=S(=O)(Nc1cccc2cccnc12)c1ccc2ccccc2c1`, the “activity change, negative = inhibition” value was -3.92%.
As to `Cc1ccc(OCCn2c(CCNC(=O)c3ccc4ccccc4c3)nc3ccccc32)cc1`, the “activity change, negative = inhibition” value was 34.1%.
With `CCCCNC(=S)NCCCN(Cc1ccc(Cl)c(Cl)c1)c1ccc(Br)cn1` the figure was -4.36%.
With `O=C1CCc2cc(S(=O)(=O)Nc3ccc(Cl)cc3)ccc2N1` the figure was -1.62%.
In the case of `Cc1c(P(=S)(c2ccccc2)c2ccccc2)c2ccccc2n1CCCc1ccccc1`, the “activity change, negative = inhibition” value was 1.89%.
